According to PubChem BioAssay:
The other results are listed elsewhere or left out. Results filed as inconclusive are left out. Values without a mark were called inactive. Active and inactive are the calls of the source.

What was measured:
[1] = target: Solute carrier family 12 member 5 (Homo sapiens) (UniProt Q9H2X9); experiment: retest of KCC2 transport modulators without sodium – cell-based, HEK293 KCC2, thallium flux, secondary assay, confirmation (AID 1713;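 active = thallium flux slope above the same plate's solvent-only control mean plus 3 SD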); conditions: FluoZin2 fluorescence, at 10 µM, hits give high values
Solute carrier family 12 member 5 (Homo sapiens), sequence (Q9H2X9 whole entry, looked up): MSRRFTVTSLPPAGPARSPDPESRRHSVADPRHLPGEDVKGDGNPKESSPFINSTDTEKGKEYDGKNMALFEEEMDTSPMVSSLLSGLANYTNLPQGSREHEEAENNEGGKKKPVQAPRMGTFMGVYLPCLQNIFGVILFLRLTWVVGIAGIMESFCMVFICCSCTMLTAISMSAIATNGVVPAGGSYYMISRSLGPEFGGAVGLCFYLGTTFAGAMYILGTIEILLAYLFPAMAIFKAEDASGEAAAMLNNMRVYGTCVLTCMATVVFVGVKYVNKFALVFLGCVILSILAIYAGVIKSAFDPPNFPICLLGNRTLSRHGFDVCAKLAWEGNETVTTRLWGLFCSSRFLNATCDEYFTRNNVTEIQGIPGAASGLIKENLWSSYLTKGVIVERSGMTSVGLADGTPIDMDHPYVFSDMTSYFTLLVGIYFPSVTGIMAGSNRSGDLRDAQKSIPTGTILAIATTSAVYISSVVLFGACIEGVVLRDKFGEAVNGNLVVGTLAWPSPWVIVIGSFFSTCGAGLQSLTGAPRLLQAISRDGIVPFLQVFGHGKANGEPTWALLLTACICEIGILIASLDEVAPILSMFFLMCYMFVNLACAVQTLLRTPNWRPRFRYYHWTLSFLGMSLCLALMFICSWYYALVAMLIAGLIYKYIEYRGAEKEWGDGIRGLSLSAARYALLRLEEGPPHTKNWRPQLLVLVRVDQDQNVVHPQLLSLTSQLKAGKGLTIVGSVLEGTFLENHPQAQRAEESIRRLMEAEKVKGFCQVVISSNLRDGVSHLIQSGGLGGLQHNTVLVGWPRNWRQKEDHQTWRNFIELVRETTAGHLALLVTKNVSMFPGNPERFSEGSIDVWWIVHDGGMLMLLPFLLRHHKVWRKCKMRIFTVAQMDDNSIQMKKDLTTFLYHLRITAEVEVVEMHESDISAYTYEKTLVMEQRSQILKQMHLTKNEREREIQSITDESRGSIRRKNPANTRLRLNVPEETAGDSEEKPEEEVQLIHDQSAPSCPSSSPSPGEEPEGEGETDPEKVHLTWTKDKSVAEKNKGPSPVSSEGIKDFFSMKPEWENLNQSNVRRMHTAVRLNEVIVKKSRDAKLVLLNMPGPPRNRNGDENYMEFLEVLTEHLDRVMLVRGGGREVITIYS

[2] = PubChem AID 1714; conditions: HEK293-KCC2 + bumetanide/ouabain, thallium flux FluoZin2; at 10 µM; hits give high values;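 also: raw slope of fluorescence over initial fluorescence between 10 and 20 s after thallium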
[3] = target: Solute carrier family 12 member 5 (Homo sapiens) (UniProt Q9H2X9); experiment: retest of KCC2 transport modulation, ouabain-free – cell-based, HEK293 KCC2, thallium flux, FluoZin2, secondary assay 2, confirmation (AID 1715); conditions: HEK293-KCC2, thallium flux FluoZin2 fluorescence; at 10 µM; actives lie on both sides; F/F0 rise rate, 10–20 s post-thallium;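 also: raw slope with 0.1% DMSO as baseline and bumetanide as block control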
[4] = target: Solute carrier family 12 member 5 (Homo sapiens) (UniProt Q9H2X9); experiment: modulation of KCC2 thallium flux in HEK cells – cell-based, ouabain, retest, confirmation (AID 1717;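 active = thallium flux slope beyond 3 SD from same-plate DMSO control mean in most replicates, usually higher, sometimes lower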;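 also: slope of initial-normalized fluorescence between seconds 10 and 20 after thallium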); conditions: HEK293-KCC2, thallium flux FluoZin2 fluorescence, at 10 µM, bidirectional: low = inhibitor, high = activator
[5] = native HEK Tl+ uptake effects, second counter-screen – HEK cells, counterscreen 2, counter-screen for KCC2 modulator project, confirmation (AID 1718;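 active = thallium flux slope above the same plate's solvent-control mean plus 3 SD in both duplicate wells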;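 also: run without ouabain in cells lacking the KCC2 cotransporter; slope of fluorescence scaled to its starting value between 10 and 20 s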); conditions: HEK293 parental, thallium flux FluoZin-2 fluorescence slope; at 10 µM
[6] = compound effects on native HEK Tl+ uptake – HEK cells, counterscreen 1, counter-screen for KCC2 modulator project, confirmation (AID 1716;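 active = thallium flux rate significantly above the same plate's solvent-only control wells, beyond their mean plus 3 SD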); conditions: HEK293 parental cells, thallium flux FluoZin2, ouabain; at 10 µM; baseline-ratio fluorescence slope, 10–20 s after thallium

| Structure (SMILES) | normalised thallium flux (F/F0 slope) [1] | normalized thallium flux [2] | normalized thallium flux [3] | raw Tl+ flux slope (below DMSO = inhibition, above = activation) [4] | thallium flux slope [5] | thallium flux rate (normalised fluorescence) [6] |
| --- | --- | --- | --- | --- | --- | --- |
| Cc1ccc(-n2ncc3c(Nc4cccc(C(=O)O)c4)ncnc32)cc1 | 0.00874 | 0.00541 | 0.0319 | 0.0185 | 0.0099 |  |
| O=C(Oc1c(-c2ccco2)oc2ccccc2c1=O)c1cccnc1 | 0.0222 (active) | 0.0675 (active) | 0.0399 | 0.0573 (active) |  |  |
| CCOc1cccc(/C=N/N2C(=O)CSC2=S)c1O | 0.00656 | 0.0152 (active) | 0.0319 |  | 0.0167 (active) | 0.0178 (active) |
| Cc1ccc(OCC(=O)N2CCN(C(=O)c3cccnc3)CC2)cc1 | 0.00886 | 0.00586 | 0.0326 | 0.0189 | 0.0114 |  |
| Cc1ccccc1NC(=S)NNC(=O)c1cccc(Br)c1 | 0.0117 | 0.028 (active) | 0.0325 | 0.0311 (active) | 0.0126 |  |
| Cc1ccc(N=Cc2c(O)n(-c3nccs3)c(=O)c3ccccc23)c(C)c1 | 0.000176 (active) | -0.00484 (active) | 0.0195 (active) | 0.0222 (active) | 0.00674 (active) |  |
| COCCn1c(C)cc(C(=O)CSc2ncnc3sc4c(c23)CCC4)c1C | 0.0102 | 0.013 (active) | 0.0342 |  | 0.0112 |  |
| CSc1ncnc2sc(C)c(C)c12 | 0.00741 | 0.0121 (active) | 0.0306 |  | 0.0129 (active) | 0.0146 (active) |
